For one experiment, the system named is CRL-7250. The experiment can be described thus: Cytotoxic Profiling of Annotated Libraries Using Quantitative High-Throughput Screening (AID 1296008). Further: potency means the concentration at half of the fitted maximal effect. On max response: on the % scale 0 is the no-effect control and ±100 the full control effect. The settings on record: Five cell lines viability, CellTiter-Glo ATP luminescence, 48-72 h; max response: active compounds read low. In a few lines:
(§1)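 Compounds were pin-transferred onto cells and incubated 48 or 72 hr at 37 degree Celsius, 95% humidity. CellTiter-Glo was added, plates sat 10 min at room temperature, then ATP-coupled luminescence was imaged as the viability read-out.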
A general note: In ATP-based viability assays light output follows the ATP content of the culture.

Another experiment deals with KB-3-1. The experiment is described as above. The settings on record: Five cell lines viability, CellTiter-Glo ATP luminescence, 48-72 h; max response: active compounds read low. The gist of the method: as §1
The test system of the next experiment is NIH3T3. The description is as above. As to conditions: Five cell lines viability, CellTiter-Glo ATP luminescence, 48-72 h; max response: active compounds read low. The gist of the method: as §1
Another experiment has as its system HEK293. Described as above. As to conditions: Five cell lines viability, CellTiter-Glo ATP luminescence, 48-72 h; max response: active compounds read low. The gist of the method:
as §1

Experiment [1] relates to HaCat. The experiment is described as above. The settings on record: Five cell lines viability, CellTiter-Glo ATP luminescence, 48-72 h; max response: active compounds read low. The gist of the method: as §1
In experiment [2] the test system is HACAT. As to the kind of experiment: qHTS assay to identify novel small-molecules to repurpose for Merkel cell carcinoma treatment (AID 1296009). As to conditions: MCC and control cell lines, CellTiter-Glo viability, 72 h; at 44.8 µM (top of the series) unless noted. In a few lines:
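Cells exposed to NPC (8-point) and MIPE (11-point) compound dilutions for 72 hr at 37 degree celsius; viability read by CellTiter-Glo luminescence, normalized to no-cell and DMSO in-plate controls.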
For orientation: qHTS replaces the single test concentration by a dilution series.

Each structure is given as a SMILES string. “And” between values parts separate entries of the source, which are not always exact repeats. Equal values may be shown once. Records with an inconclusive call do not appear. Values without a mark were called inactive. The source made the active and inactive calls. The call rests on the fitted dose curve; in most records, active means well fitted inhibition curve with a large enough effect; inconclusive means small, poorly fitted or top-dose-only effect; inactive means flat fitted curve, though single readings scatter.
Further: nearly all actives have a fitted effect of over 60% in size.

`CN(C)CCN1C(=O)c2cccc3cc(N)cc(c23)C1=O`: the Potency with CRL-7250 is 10.5 µM (active); in the experiment with KB-3-1 it was 16.6 µM (active); with NIH3T3, 3.32 µM (active).

With `Cc1noc(-c2ccc(CSCCC(=O)O)cc2)c1NC(=O)OC(C)c1ccccc1Cl` (stereo unspecified), the values for the max response in the experiment with HEK293 and with HaCat [1] were -6.98% and -23.2%, respectively. Besides, the compound was classed as inactive with KB-3-1.

`CC(C)c1cnn2c(NCc3ccccc3)cc(NCCCCCCN)nc12`: the compound was called inactive with CRL-7250, with HaCat [1] and in the experiment on HACAT [2]. Besides, the max response with KB-3-1 is 3.97%; in the experiment with NIH3T3 it was 0.624%.

On to `CC(=O)ON=C1C(c2c(O)[nH]c3cc(Br)ccc23)=Nc2ccccc21`, for which, in the experiment on HEK293, the Potency was 14.8 µM (active). The max response in the experiment with HaCat [1] was -13.8%; with KB-3-1, -15.3%.

For `CC(=CC(=O)Nc1ccccc1C(=O)O)c1ccc2ccccc2c1`, the max response with CRL-7250 was -3.34%; with KB-3-1, -21%; in the experiment with NIH3T3 it was -22.4%. In addition, the result in the experiment with HaCat [1] and in the experiment on HACAT [2] was inactive.

For the compound `C[C@@]12C[C@@]3(O)O[C@@H](O1)[C@]1(COC(=O)c4ccccc4)[C@@H]3C[C@@]12O[C@@H]1O[C@H](CO)[C@@H](O)[C@H](O)[C@@H]1O`, in the experiment with CRL-7250, the max response was 4.21%. For the same compound, the compound was called inactive in the experiment on HaCat [1], in the experiment on KB-3-1, in the experiment on NIH3T3 and in the experiment with HACAT [2].

`N#Cc1c(C2CCNCC2)cc(-c2c(O)cccc2OCC2CC2)nc1N`: in the experiment on HEK293, the Potency was 20.9 µM (active). Moreover, the max response is -15.5% with HaCat [1], -14.2% with KB-3-1 and -27% in the experiment with NIH3T3.

Consider `O=C(Nc1cc2cc[nH]c2cn1)c1ccccc1`, for which the Potency was 18.7 µM (active) with CRL-7250 and 13.2 µM (active) in the experiment on NIH3T3.

Take `CCc1cc(C(C)=NOCc2ccc(C3CCCCC3)c(C(F)(F)F)c2)ccc1CN1CC(C(=O)O)C1`: the figures for the max response in the experiment on CRL-7250 and with NIH3T3 were 2.27% and -5.84%, respectively. The call with HaCat [1], in the experiment with KB-3-1 and with HACAT [2] was inactive.

As to `CC[C@@]1([C@@H]2O[C@@H]([C@H]3O[C@@](O)(CO)[C@H](C)C[C@H]3C)C[C@H]2C)CC[C@H]([C@]2(C)CC[C@]3(C[C@H](O)[C@@H](C)[C@@H]([C@@H](C)[C@@H](OC)[C@H](C)C(=O)O)O3)O2)O1`, the Potency in the experiment with HEK293 is 0.144 µM (active).

Consider `O=S(=O)(O)CCSSCCS(=O)(=O)O`, for which the compound was called inactive in the experiment on HEK293. In addition, the results for the max response with HaCat [1], in the experiment on KB-3-1 and in the experiment with NIH3T3 were -4.2%, 4.37% and -4.2%, respectively.

Turning to `C#CCC(Cc1cnc2nc(N)nc(N)c2n1)c1ccc(C(=O)N[C@@H](CCC(=O)O)C(=O)O)cc1` (stereo partly specified), the Potency is 0.0418 µM (active) with HEK293, 3.32 µM (active) in the experiment on HaCat [1], 0.146 µM (active) with KB-3-1 and 0.332 µM (active) in the experiment with NIH3T3.

As for `NC(=O)Nc1sc(-c2ccc(F)cc2)cc1C(N)=O`, the Potency is 13.2 µM (active) in the experiment on HEK293, 10.5 µM (active) with HaCat [1] and 9.35 µM (active) with KB-3-1.

Take `Cn1cc(C2=C(c3c4n(c5ccccc35)CCC(CN)C4)C(=O)NC2=O)c2ccccc21` (stereo unspecified): the Potency was 13.2 µM (active) with HEK293, 37.2 µM (active) in the experiment with HaCat [1], 6.62 µM (active) in the experiment with KB-3-1 and 16.6 µM (active) in the experiment on NIH3T3.

In the case of `CC(C)NC[C@@H](C(=O)N1CCN(c2ncnc3c2[C@H](C)C[C@H]3O)CC1)c1ccc(Cl)cc1`, the Potency was 0.209 µM (active) in the experiment on HEK293 and 4.18 µM (active) in the experiment with HaCat [1].

Turning to `CC(=O)NCC(=O)N1[C@H]2CC[C@H]1c1cc(Nc3ncc(C(F)(F)F)c(NC4CCC4)n3)ccc12`, the Potency with HEK293 was 5.26 µM (active); in the experiment with HaCat [1], 0.132 µM (active); with KB-3-1, 1.66 µM (active); with NIH3T3 it was 1.32 µM (active).

As to `COc1ccc(S(=O)(=O)Nc2cc(-c3c(O)ccc4ccccc34)c(O)c3ccccc23)cc1`, the values for the max response in the experiment with CRL-7250 and with HaCat [1] were -21.5% and -11.6%, respectively. The call with NIH3T3 was inactive.

With `Cc1[nH]c(C=C2C(=O)Nc3ccccc32)c(C)c1CCC(=O)O`, the Potency with HEK293 is 4.18 µM (active); in the experiment on NIH3T3 it was 1.48 µM (active). Besides, the max response with HaCat [1] is 0.623%; in the experiment with KB-3-1, 3.92%.

Turning to `Cc1nc(NC(=O)N2CCC[C@@H]2C(N)=O)sc1-c1ccnc(C(C)(C)C(F)(F)F)c1`, the Potency in the experiment on HEK293 is 14.8 µM (active); in the experiment with HaCat [1] it was 3.32 µM (active); in the experiment on KB-3-1, 8.33 µM (active); in the experiment with NIH3T3, 16.6 µM (active).

Turning to `COc1cc(O)c2c(c1)C1OC1C[C@H](O)[C@H](O)C(=O)C=CC[C@H](C)OC2=O` (stereo partly specified), the Potency in the experiment on CRL-7250 is 26.4 µM (active); in the experiment with HaCat [1], 23.5 µM (active); with NIH3T3 it was 16.6 µM (active).

Take `CN1CCc2c(c3ccccc3n2Cc2ccc(C(=O)NO)cc2)C1`: the max response with CRL-7250 is -28.2% and -9.31%. In addition, the Potency in the experiment on KB-3-1 was 26.4 µM (active).

Consider `COC(=O)C1C2CC3c4[nH]c5cc(OC)ccc5c4CCN3CC2CC(OC(=O)c2cc(OC)c(OC)c(OC)c2)C1OC` (stereo unspecified), for which the figures for the max response in the experiment with CRL-7250, in the experiment on KB-3-1 and in the experiment on NIH3T3 were -19.7%, 3.89% and -9.23%, respectively. Also, the call in the experiment with HaCat [1] and with HACAT [2] was inactive.

For `C[C@@H](Cc1cc2c(c(C(N)=O)c1)N(CCCO)CC2)NCCOc1ccccc1OCC(F)(F)F`, the Potency in the experiment with CRL-7250 is 20.6 µM (active). Further, the max response in the experiment with KB-3-1 was -7.67%.

In the case of `CCCNS(=O)(=O)Nc1ncnc(OCCOc2ncc(Br)cn2)c1-c1ccc(Br)cc1`, the values for the max response in the experiment with CRL-7250 and in the experiment on NIH3T3 were -8.99% and -4.31%, respectively. The call in the experiment on HaCat [1], in the experiment on KB-3-1 and in the experiment on HACAT [2] was inactive.

`N#CC(=Cc1ccc(O)c(O)c1)C(=O)NCc1ccccc1`: the max response with HEK293 is -6.05%; in the experiment on HaCat [1] it was -2.31%. For the same compound, in the experiment on KB-3-1, the outcome was inactive.

Regarding `CN(C)c1ccc2cc(C(=O)N[C@@H](CCCN=C(N)CCl)C(=O)NCc3ccccc3)ccc2c1`, the Potency in the experiment on CRL-7250 is 18.7 µM (active). For the same compound, the max response in the experiment on HaCat [1] was -9.24%; in the experiment on NIH3T3 it was -19.2%.

As for `CCOC(=O)[C@H](CCc1ccccc1)N[C@@H](C)C(=O)N1[C@@H](C(=O)O)C[C@H]2CCC[C@@H]21`, the Potency was 18.7 µM (active) with HEK293 and 37.2 µM (active) in the experiment on HaCat [1].

For `CCCCCCCCc1ccc(CCC(N)(CO)CO)cc1`, the Potency in the experiment with HEK293 is 26.4 µM (active); with HaCat [1], 18.7 µM (active).

`C[C@]12CCC(=O)C=C1[C@@H]1CC1[C@H]1[C@H]3[C@@H]4C[C@H]4[C@@]4(CCC(=O)O4)[C@@]3(C)CC[C@H]12` (stereo partly specified): the max response in the experiment with CRL-7250 was 3.77%; in the experiment on HaCat [1], -9.69%. In the experiment with NIH3T3, the result was inactive.

Consider `C#C[C@]1(O)CC[C@@H]2[C@@H]3CCc4cc(O)ccc4[C@H]3CC[C@@]21C`, for which the max response in the experiment with CRL-7250 was -14.3%; in the experiment with NIH3T3, -5.15%. Moreover, in the experiment on KB-3-1, the Potency was 20.9 µM (active).

For the origin of these results see PubChem BioAssay (NCATS).
